Screens (PubChem)
MCF10A rerep = A quantitative high throughput screen for small molecules that induce DNA re-replication in MCF 10a normal breast cells | 2.9% of 350,000 active | AID 624296, 2012 | MCF 10A DNA re-replication, Hoechst nuclear intensity, 48 h | Potency, µM (series often up to 46.1 µM), for the others: top-dose activity, positive = re-replication, most hits filed as activators; also: potency is read from the fitted curve at half-maximal effect; % of control where 0% means no effect; nearly all actives have a fitted effect of over 50% in size
KB-3-1 tox = qHTS assay for MDR1-selective chemotherapeutics: Primary screen using the parental adenocarcinoma cell KB-3-1 | KB-3-1 viability, CellTiter-Glo ATP luminescence, 72 h | Potency, µM (top dose mostly 46.1 µM), hits mostly cytotoxic | 1.4% of 400,000 active | AID 1347075, 2019; also: potency is read from the fitted curve at half-maximal effect; % is scaled to controls: 0 for no effect and ±100 for the full control effect; nearly all actives have a fitted effect of over 60% in size
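Cytotoxicity in the drug-sensitive parental line KB-3-1 was scored as loss of CellTiter-Glo luminescence following 72 h incubation with compound. Values come from curve fitting of normalized concentration-response data.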
SW480 rerep = A quantitative high throughput screen for small molecules that induce DNA re-replication in SW480 colon adenocarcinoma cells; 1.8% of 340,000 active; SW480 DNA re-replication, Hoechst DNA content imaging, 48 h; Potency, µM (doses to about 46.1 µM), for the others: at the top dose re-replication activation, actives largely listed as activators; also: potency is read from the fitted curve at half-maximal effect; % of control where 0% means no effect; nearly all actives have a fitted effect of over 55% in size
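Hoechst fluorescence of nuclei (405 nm excitation, 500-530 nm emission) measured by plate-scanning imager after 48 hr compound exposure at 37 C; re-replication scored as increased number of nuclei with elevated intensity.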
hERG WT inh = qHTS for Inhibitors of KCHN2 3.1: Wildtype qHTS. Voltage-gated inwardly rectifying potassium channel KCNH2 (Homo sapiens), Q12809. U2OS, BacMam KCNH2, thallium flux FluxOr; stronger effect = lower value. activity change, % at 1.84 µM. 0.37% of 340,000 active. AID 720551, 2013;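 active = maximum activity change below -70%; inconclusive = maximum activity change between -70% and -50%; inactive = maximum activity change above -50%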; also: % is scaled to controls: 0 for no effect and ±100 for the full control effect
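U2OS cells were transduced with wild-type KCNH2 virus (2.03 x 10^8 / mL) for 4 h at room temperature, then cultured overnight at 37 C. Thallium flux was read with FluxOr dye. Rate constants were normalized to DMSO controls.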
KB-V1 cytotox = qHTS assay for MDR1-selective chemotherapeutics: Primary screen using the drug-selected MDR subline cells KB-V1. KB-V1 MDR cells viability, CellTiter-Glo, 72 h. Potency, µM (doses to about 46.1 µM), usual class: cytotoxic. AID 1347076, 2019. 3.4% of 400,000 active; also: potency is read from the fitted curve at half-maximal effect; % is scaled to controls: 0 for no effect and ±100 for the full control effect; nearly all actives have a fitted effect of over 60% in size
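Cells of the MDR subline KB-V1 are plated, dosed with compound at multiple concentrations, and incubated 72 h at 37 degrees C; CellTiter-Glo is then added and luminescence read after 10 min.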
KCNH2 3.1 block = qHTS for Inhibitors of KCHN2 3.1: Mutant qHTS | AID 720553, 2013 | U2OS KCNH2 3.1, thallium flux FluxOr; stronger effect = lower value | 0.95% of 340,000 active | Potassium voltage-gated channel subfamily H member 2, brain isoform KCNH2 3.1 (human) | activity change, % (tested at about 1.8 µM);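 active = maximum activity change below -70%; inconclusive = maximum activity change from -70% to -50%; inactive = maximum activity change above -50%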;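 also: thallium influx rate constant from kinetic fluorescence after stimulation buffer; % is scaled to controls: 0 for no effect and ±100 for the full control effect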
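FluxOr-based Tl+ influx in U2OS cells transduced with KCNH2 3.1 virus; rate constants normalized to DMSO controls.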
* hit, by the source's call; i = inactive; u = inconclusive; x = no result shown; [ ] = another dose, or the depositor's remark. The list is not random: actives were taken first. Their share in the collection is about 7.6%. Unless noted, calls follow the shape of the dose curve; as a rule, active = well fitted curve in the direction sought with a large enough effect; inconclusive = small, poorly fitted or top-dose-only effect, or another doubt; inactive = no such curve, though single readings can be large; an effect the other way counts as inactive or inconclusive.

SMILES | MCF10A rerep | KB-3-1 tox | SW480 rerep | hERG WT inh | KB-V1 cytotox | KCNH2 3.1 block
COc1ccc(-c2cnn3c4c(c(C)nc23)CCN4C(C)C)cc1OC | u | i | u | -9.0 | 2.06µM* | 4.1
O=C([C@H](Cc1ccccc1)N1C(=O)c2ccccc2C1=O)N1CCOCC1 | 6.3% | i | 1.7% | 2.5 | i | -5.6
O=C(Nc1ccc(Cl)cc1Cl)[C@@H]1CC=C[C@@H]2CCN(C3CCCCC3)C(=O)[C@@H]21 | x | i | x | x | i | x
Cc1ccccc1NC(=O)c1nc(SCc2ccccc2F)ncc1Cl | x | u | x | x | i | x
COc1ccc2c(c1)C(=O)C(=O)N2CC1COc2ccccc2O1 (stereo not drawn) | u | 14.6µM* | u | 5.8 | u | -21.6
COc1ccc(NC(=O)C(c2ccnc3ccccc23)n2c(=O)c(-c3ccccc3)nc3ccccc32)cc1 (stereo not drawn) | x | i | x | x | i | x
O=C(c1ccc(F)cc1)N1CCN(S(=O)(=O)c2ccc3c(c2)OCCO3)CC1 | x | i | x | -2.9 | u | -15.3
COc1ccc(-c2c(C#N)c(N)nc(Sc3ccc(Cl)cc3)c2C#N)cc1 | u | i | u | 2.8 | i | -9.8
Cn1c(=O)c2ccccc2n2c(CCl)nnc12 | u | u | 16.4µM* | 2.3 | u | -8.4
COc1ccccc1C(c1nnnn1C(C)(C)C)N1CCCc2ccccc21 (stereo not drawn) | -10.2% | u | u | 6.2 | 23.1µM* | -6.4
CC(=O)c1ccc(NC(=O)Cn2ncc3c4ccccc4n(Cc4ccccc4)c3c2=O)cc1 | x | i | x | x | i | x
N#CCC(=O)Nc1ccc(C(=O)NCCC(c2ccccc2)c2ccccc2)cc1 | 1.0% | i | -4.4% | 1.9 | i | 1.4
COc1ccc(N2CCN(C(=O)CN(Cc3ccccc3)S(C)(=O)=O)CC2)cc1 | -7.5% | i | -4.4% | 2.0 | i | -3.4
CCCC1NC(=O)c2cc3ccccc3cc2-n2c1nc1cc(Cl)ccc1c2=O (stereo not drawn) | x | 18.4µM* | x | -1.3 | 11.6µM* | u
O=C(CCN1C(=O)c2cccc3cccc(c23)C1=O)NC1CCS(=O)(=O)C1 (stereo not drawn) | -1.8% | i | -18.4% | -14.5 | i | -2.1
O=[N+]([O-])c1ccc(Sc2ccc(Cl)c(Cl)c2)nc1 | 14.6µM* | i | 16.7% | -14.1 | u | 7.0
CC(=O)Nc1ccc(S(=O)(=O)N2c3ccccc3C(C)=CC2(C)C)cc1 | u | 3.26µM* | u | 2.0 | u | -13.1
Cc1cccc(/C=N/NC(=O)c2ccc(NC(=O)c3ccc(Cl)cc3)cc2)n1 | 7.1% | u | -0.2% | -7.3 | i | -12.6
COc1ccc(/C=C/C(=O)c2cc(F)ccc2OC(=O)c2ccccc2OC)cc1OC | 13µM* | 5.17µM* | u | 10.1 | 3.26µM* | -20.5
Clc1cc(Br)ccc1OCCCn1ccnc1 | 15.5% | u | 1.1% | 14.9 | 20.6µM* | -5.7
C=CCn1c(SCc2c(C)noc2C)nc2sc(C)c(C)c2c1=O | 23.1µM* | i | u | -9.3 | i | -4.3
Cc1cccc(NS(=O)(=O)c2cccs2)c1 | -2.3% | i | -4.7% | -10.9 | i | 11.3
Cc1cc(=O)[nH]c(SCc2ccccc2)n1 | -0.4% | i | 9.3% | 1.6 | i | -5.7
Cc1cc(C(=O)N2CCN(c3ccccc3O)CC2)c(C)o1 | 10.0% | i | -2.9% | -11.6 | i | 2.7
Cc1ccc(N(CC(O)CON=C2c3ccccc3-c3ccccc32)S(C)(=O)=O)cc1 (stereo not drawn) | 5.0% | i | 13.6% | -5.6 | 23.1µM* | -1.7
SMILES | MCF10A rerep | KB-3-1 tox | SW480 rerep | hERG WT inh | KB-V1 cytotox | KCNH2 3.1 block
O=S(=O)(Nc1cccc(CO)c1)c1cccs1 | -2.1% | 0.206µM* | 25.8% | -0.4 | i | -1.2
COc1cc(-c2nc3cnccn3c2Nc2c(C)cccc2C)ccc1O | 16.4µM* | i | 23.1µM* | 4.6 | i | -5.4
CCn1ncc(/C=N\NC(=O)COc2cc(C)cc(C)c2)c1C | 8.6% | u | u | -5.9 | 11.6µM* | 1.8
Cc1cc(NC(=O)CCS(=O)(=O)c2nc(-c3ccccc3)cc(C(F)(F)F)n2)no1 | 5.17µM* | u | u | -0.7 | i | -10.6
CN(C)c1ccc(/C=C/c2nc3ccccc3o2)cc1 | x | i | x | x | i | x
COc1ccc(OC)c(NC(=O)c2ccc(-c3nc(CSc4ccccc4)c(C)o3)cc2)c1 | x | i | x | x | i | x
CCC(C(=O)Nc1cccc(C#N)c1)n1nc(-c2ccccc2)ccc1=O (stereo not drawn) | x | i | x | x | u | x
COC(=O)CC1(C(=O)OC)Oc2ccc(Br)cc2C(=O)N1c1cc(Cl)cc(Cl)c1 (stereo not drawn) | 1.2% | i | -0.2% | 0.7 | u | 0.5
CN(C(=O)NC1CCCCC1)[C@H]1C[C@H]2c3[nH]c4ccccc4c3CCN2C(=O)[C@H]1CO | x | 6.51µM* | x | 1.2 | i | 3.0
COc1ccc(OCC(=O)Nc2ccccc2O)cc1 | 0.0% | i | 11.8% | 2.4 | 16.4µM* | -12.1
Cc1ccc([N+](=O)[O-])c(OCCn2cnc3ccccc32)c1 | 0.0% | u | 3.3% | -2.7 | 14.6µM* | 2.3
Cc1ccc(S(=O)(=O)N2CCN(CC(=O)N/N=C/C=C/c3ccccc3)CC2)cc1 | -6.1% | i | -2.5% | -4.7 | u | -75.0*
Cn1c(=O)c2cc(S(=O)(=O)NCCC(=O)N3CC=C(c4ccccc4)CC3)ccc2n(C)c1=O | -12.1% | i | -0.5% | -8.1 | 23.1µM* | -16.4
Cc1ccccc1-c1nc(CN2CCCC2c2ccc(F)cc2)c(C)o1 (stereo not drawn) | 14.6µM* | i | 4.9% | 13.7 | i | -10.6
COc1ccc(C2(c3ccc(OC)cc3)NC(=O)NC2=O)cc1 | -1.7% | i | 4.8% | 0.5 | i | -0.9
Cc1ccc(NS(=O)(=O)c2ccc(OCC(=O)NCc3ccccn3)cc2)cc1 | 10.4% | x | 3.5% | -12.7 | x | -3.1
CCC(C)NC(=O)CSC1=Nc2ccccc2C2=NC(c3ccccc3)C(=O)N12 (stereo not drawn) | 0.2% | i | -11.0% | 1.0 | 16.4µM* | 9.3
Cc1c(C(=O)O)cccc1-c1ccc(/C=N/n2cnnc2)o1 | 4.6% | i | -12.2% | -3.4 | i | 5.4
FC(F)(F)Oc1ccc(Nc2nc(N3CCOCC3)nc(N3CCOCC3)n2)cc1 | u | i | 20.6µM* | 11.5 | i | -77.2*
CN(C)CCNc1ncnc2c1ncn2[C@H]1CN(Cc2ccc(F)cc2)C[C@@H](CO)O1 | x | 8.2µM* | x | x | i | x
